Assay results taken from patent US20220289795, “EFFICIENT METHOD FOR PREPARING PPR PROTEIN AND USE OF THE SAME” (EditForce, Inc., published 2022).

Biological target: T1, v3.1_PPR14 (Artificial Sequence)
T1 chain: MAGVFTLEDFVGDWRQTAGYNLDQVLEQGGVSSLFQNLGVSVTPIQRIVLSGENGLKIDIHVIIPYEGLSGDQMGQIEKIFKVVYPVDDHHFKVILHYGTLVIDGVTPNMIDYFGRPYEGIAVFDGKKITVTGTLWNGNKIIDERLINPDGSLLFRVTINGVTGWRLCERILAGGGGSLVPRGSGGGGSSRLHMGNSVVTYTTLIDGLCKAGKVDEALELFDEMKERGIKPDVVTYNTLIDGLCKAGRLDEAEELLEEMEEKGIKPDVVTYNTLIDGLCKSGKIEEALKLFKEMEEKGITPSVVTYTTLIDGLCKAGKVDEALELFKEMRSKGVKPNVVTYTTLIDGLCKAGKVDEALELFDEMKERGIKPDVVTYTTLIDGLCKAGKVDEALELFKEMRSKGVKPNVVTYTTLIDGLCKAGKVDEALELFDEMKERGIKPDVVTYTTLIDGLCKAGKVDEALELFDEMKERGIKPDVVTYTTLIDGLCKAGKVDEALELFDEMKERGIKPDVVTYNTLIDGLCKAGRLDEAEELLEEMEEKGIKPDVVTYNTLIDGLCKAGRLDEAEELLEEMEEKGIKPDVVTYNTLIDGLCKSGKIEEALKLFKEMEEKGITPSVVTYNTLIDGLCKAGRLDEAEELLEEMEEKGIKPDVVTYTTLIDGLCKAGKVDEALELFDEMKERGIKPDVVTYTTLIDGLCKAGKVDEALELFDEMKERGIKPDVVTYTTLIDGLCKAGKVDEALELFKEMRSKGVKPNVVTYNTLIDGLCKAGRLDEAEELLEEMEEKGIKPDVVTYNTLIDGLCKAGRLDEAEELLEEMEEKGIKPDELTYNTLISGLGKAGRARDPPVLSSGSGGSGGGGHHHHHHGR
Experiment: RPB-ELISA
Details: tags: N-terminal luciferase, C-terminal 6xHis; label: 5'-biotin; ssRNA
Procedure: RNA probes consisting of a designed 30-base sequence containing 18 bases of the target sequence and modified by biotinylation at the 5′ end (RNA_1, RNA_2, RNA_3, RNA_4, and RNA_5, SEQ ID NOS: 61 to 65) were synthesized (Grainer). To a streptavidin-coated plate (Thermo fisher), the 5′-end biotinylated RNA probes were added, reaction was allowed at room temperature for 30 minutes, and the plate was washed with a lysis buffer (20 mM Tris-HCl, pH 7.6, 150 mM NaCl, 5 mM MgCl₂, 0.5% NP-40, 1 mM DTT, 0.1% BSA). For background measurement, wells to which RNA was not added, but 100 μL of the lysis buffer, 1 μL of 100 mM DTT, and 1 μL of 40 unit/4 RNase inhibitor (Takara, 2313A) were added were also prepared. Then, 200 μL of a blocking buffer (20 mM Tris-HCl, pH 7.6, 150 mM NaCl, 5 mM MgCl₂, 0.5% NP-40, 1 mM DTT, 1% BSA) was added, and the plate surface was blocked at room temperature for 30 minutes. Then, 100 μL of E. coli lysate containing luciferase-fused PPR protein having a luminescence level of 1.5×10⁸ LU/μL was added to each well, and the binding reaction was allowed at room temperature for 30 minutes. The well was washed 5 times with 200 μL of a washing buffer (20 mM Tris-HCl, pH 7.6, 150 mM NaCl, 5 mM MgCl₂, 0.5% NP-40, 1 mM DTT). […] The background (luminescence signal value obtained with adding the PPR protein and without adding RNA) was subtracted from the luminescences of the samples to which a solution containing each RNA and PPR protein was added, and the obtained values were used as the binding powers between the PPR protein and RNA.
By using the V3.1 motif, PPR proteins for the same 23 kinds of target sequences were similarly prepared (SEQ ID NOS: 411 to 433 for the nucleotide sequences, and SEQ ID NOS: 434 to 456 for the amino acid sequences), and bindings of all the combinations were analyzed by using RPB-ELISA. The experimental method was the same as that used in Example 3.
Sequence GUGGGGGUGGUAGGAAAU has a binding signal of 20.1 log2 luminescence.
In the case of GGUUAGAGAUACAGUGUG, the binding signal is reported as 22.5 log2 luminescence.
